This is a sample that favours compounds with a hit; in the whole collection about 6.2% have one here.
RORgamma inh = blocks mouse ROR gamma transcriptional activity; P51450; Drosophila S2 Gal4-RORgamma UAS-luciferase reporter, 20 h; Potency, µM (titrated, usually from 53.6 µM), inactives show top-dose activity change, negative = inhibition, usual class: inhibitors; hit rate 5.4% among 310,000; note: nearly all actives have a fitted effect of over 60% in size
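Luciferase reporter read in Schneider cells carrying Gal4-RORγ (mouse) and UAS-Photinus luciferase; cells given compound 1 h before 700 uM copper sulfate induction, then incubated 20 h at ambient temperature.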
Luc counter = counter-screen: inhibitors of Kinase-Glo firefly luciferase | Q27757 | Potency, µM (highest dose often 38.3 µM), for inactives: at the top dose activity change, negative = inhibition, usual class: inhibitors | hit rate 0.28% among 200,000 | Kinase-Glo luciferase, ATP luminescence, 8 min | AID 1379; note: nearly all actives have a fitted effect of over 60% in size
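Compound is pinned into ATP-containing buffer (10 uM ATP, imidazole pH 7.2, 7 mM MgCl2). Kinase-Glo luciferase reagent is then added. Light output is recorded following an 8-min room-temperature incubation.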
Gal4-VP16 FLuc = counter-screen for ROR gamma inhibitors: Gal4-VP16 reporter | Drosophila S2 Gal4-VP16 UAS-luciferase, luminescence, 20 h | Potency, µM (titrated, usually from 53.6 µM), inactives show at the highest dose activity, negative = inhibition, usual class: inhibitors | hit rate 3.5% among 310,000;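 note: Gal4-VP16 expression switched on by copper sulfate through the metallothionein promoter; nearly all actives have a fitted effect of over 50% in size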
* marks the source's active call; other numbers are inactive results; ? = inconclusive; nt = not tested or not shown; [ ] = another dose, or the depositor's remark. Calls come from the whole dose curve; as a rule, active = well fitted curve in the direction sought with a large enough effect; inconclusive = small, poorly fitted or top-dose-only effect, or another doubt; inactive = no such curve, though single readings can be large; an effect the other way counts as inactive or inconclusive. % is set by controls: 0 for no effect and ±100 for the full control effect; potency is the fitted concentration of half-maximal effect.

SMILES	RORgamma inh	Luc counter	Gal4-VP16 FLuc
COc1ccc(Cl)cc1C(=O)NC(C)C	13%	1%	0%
O=C(Nc1ccc2ccccc2n1)c1ccccc1Cl	13µM*	nt	?
CCn1nccc1C(=O)Nc1cccc(C)c1C	9%	nt	7%
CC(=O)N(C)c1ccc(N=Nc2c(C)[nH]n(-c3ccccc3)c2=O)cc1	20µM*	nt	?
COc1ccccc1NC(=O)c1ccc(CS(=O)(=O)c2ccc(C)cc2)cc1	17%	4%	-3%
COc1cccc(NC(=S)N(CCN(C)C)C(C)c2ccncc2)c1 (stereo not given)	-30%	nt	-9%
O=C(CCc1ccc(S(=O)(=O)NC2CCCCC2)cc1)N(Cc1ccccc1)Cc1ccccc1	38%	0%	-10%
COCCNC(=O)CN1CCN(Cc2cccc(Cl)c2)C1=O	16%	3%	0%
O=C(O)CC1S/C(=N\N=C/c2ccccc2)N(c2ccc(O)cc2)C1=O (stereo not given)	3%	nt	-3%
NC(=O)c1cnn2c(C(F)(F)F)cc(-c3ccc(F)cc3)nc12	-28%	-3%	-17%
Cc1c(Cl)cccc1NC(=O)NC1CCCCC1	8%	-3%	29%
CCOC(=O)CC(=O)c1sc2c(c1N)c(=O)[nH]c(=O)n2-c1ccc(OC)cc1	0%	nt	-5%
CCCNc1nc2c(c(=O)n(C)c(=O)n2C)n1Cc1ccc(F)cc1	43%	3%	?
Cc1c([N+](=O)[O-])c(C(=O)NC2CCCCC2)nn1C	11%	nt	-7%
CCc1ccc(S(=O)(=O)/N=C2\C=CC(=O)c3ccccc32)cc1	?	-9%	?
CCc1cccc(CC)c1NC(=O)/C(C#N)=C/c1ccccc1C(F)(F)F	11µM*	-1%	10µM*
Oc1ccccc1C1Nc2cccc3cccc(c23)N1	16%	-8%	-15%
O=C(CCCN1C(=O)/C(=C/c2ccccc2Cl)SC1=S)NNC(=O)c1ccccc1Cl	1µM*	-6%	2.8µM*
CN(C)c1ccc(N/C=C/C(=O)c2ccco2)cc1	-36%	3.5µM*	11µM*
COc1cc(C(=O)NC(=S)Nc2ccc([N+](=O)[O-])cc2C)cc(OC)c1OC	?	2%	?
O=C(N/N=C1\CCCCc2ccccc21)c1ccccn1	-16%	-1%	22%
O=C(COc1ccc(Cl)cc1)NCc1ccccc1	29%	nt	11%
COc1ccc(C(=O)/C(C#N)=N/Nc2ccccc2[N+](=O)[O-])cc1	?	-4%	?
CC(C)Cc1nc2c(nnn2Cc2ccccc2F)c(=O)[nH]1	-8%	nt	0%
CC(C)N(C(=S)Nc1cccc(C(F)(F)F)c1)C(C)c1ccccn1 (stereo not given)	?	-2%	3%[10 µM]
SMILES	RORgamma inh	Luc counter	Gal4-VP16 FLuc
COc1ccc(NC(=O)c2cc(-c3ccccc3Cl)on2)cc1OC	5%	nt	-7%
Cc1cc(/C=N/NC(=O)c2c(Br)cnn2C)c(C)n1-c1cccc(Br)c1	6.3µM*	3%	7.1µM*
CCC(=O)NC(c1ccc(C)cc1)c1ccc2cccnc2c1O (stereo not given)	2.2µM*	nt	2.8µM*
O=C(CCNC(=O)c1ccc(Cl)cc1)Nc1c(F)c(F)cc(F)c1F	4%	0%	?
COC(=O)Cc1ccc(NC(=S)N2CCC(Cc3ccccc3)CC2)cc1	14µM*	nt	?
S=C1NCN(CCc2ccccc2)CN1	-19%	nt	-2%
O=[N+]([O-])c1ccc(CS(=O)(=O)c2ncn[nH]2)cc1	30%	nt	-12%
Cc1ccnc(NC(=S)N2CCN(c3cccc(C(F)(F)F)c3)CC2)c1	0.32µM*	nt	0.56µM*

Bioassay records deposited in PubChem by National Center for Advancing Translational Sciences (NCATS).
